Pf gamet viab: P. falciparum stage V gametocyte viability inhibition. hit rate 0.065% among 150,000. P. falciparum stage V gametocytes, ATP luminescence, 24 h. inhibition, % at 10.9 µM;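 active means inhibition above the mean plus 3 SD of compounds within the control limits, set per campaign, cut at about 38% in these data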;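 further: 0% = DMSO wells and 100% = medium only without gametocytes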
EP2 antag: blocks the human prostaglandin E2 receptor EP2; inhibition, % at 25 µM; P43116; AID 1422; C6 glioma cells expressing human EP2, cAMP TR-FRET; cells stimulated with saturating PGE2; hit rate 0.52% among 260,000;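 active means percent inhibition above 40 after rounding to a whole number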;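 further: rat C6 glioma host cells with rolipram phosphodiesterase inhibitor present; the protocol text gives 20 µM as final concentration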
Target sequence (P43116 whole entry, looked up): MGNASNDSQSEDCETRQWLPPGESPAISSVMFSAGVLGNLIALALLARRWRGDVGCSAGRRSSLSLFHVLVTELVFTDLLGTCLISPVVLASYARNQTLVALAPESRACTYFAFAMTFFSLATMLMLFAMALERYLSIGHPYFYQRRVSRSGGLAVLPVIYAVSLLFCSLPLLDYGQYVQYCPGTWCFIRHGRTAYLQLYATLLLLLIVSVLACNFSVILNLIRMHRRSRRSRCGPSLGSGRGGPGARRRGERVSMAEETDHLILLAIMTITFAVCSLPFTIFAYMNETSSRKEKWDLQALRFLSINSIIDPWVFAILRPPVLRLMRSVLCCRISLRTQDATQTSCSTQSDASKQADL
S1P4 antagonist: human S1P4 receptor antagonism; S1P4-expressing cells, antagonist mode, reporter read-out; inhibition, % at 4.98 µM; hit rate 0.26% among 220,000; in the data active means inhibition above about 29%;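 further: 0% = wells stimulated with agonist and 100% = vehicle wells without agonist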
EP2 modulator: modulators of human EP2 prostaglandin E2 receptor; P43116; EP2-expressing cells, cAMP HTRF FRET, PGE2 co-stimulation; induction, % at 25 µM; hit rate 0.83% among 260,000;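 active means compounds whose cAMP rise, as percent of the full-agonist control response, exceeds 60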;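 further: rat C6 glioma line stably carrying human EP2 under a CMV promoter; the protocol text gives 20 µM as final concentration; 100% = response of wells given 1 µM PGE2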
S1P3 antagonist: S1P3 (human) receptor antagonism; CHO S1P3 NFAT-BLA reporter, FRET fluorescence, antagonist mode; hit rate 0.27% among 170,000; inhibition, % at 4.98 µM;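 active means inhibition above the plate cutoff, the mean inhibition of test wells on that plate plus 3 SD, cut at about 28% in these data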;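 further: cells challenged with S1P at its EC80 of 0.8 µM; blue over green emission ratio from cleaved BLA substrate after 4 h stimulation; 0% = S1P-stimulated wells and 100% = unstimulated DMSO-only wells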
Target sequence (Q99500 whole entry, looked up): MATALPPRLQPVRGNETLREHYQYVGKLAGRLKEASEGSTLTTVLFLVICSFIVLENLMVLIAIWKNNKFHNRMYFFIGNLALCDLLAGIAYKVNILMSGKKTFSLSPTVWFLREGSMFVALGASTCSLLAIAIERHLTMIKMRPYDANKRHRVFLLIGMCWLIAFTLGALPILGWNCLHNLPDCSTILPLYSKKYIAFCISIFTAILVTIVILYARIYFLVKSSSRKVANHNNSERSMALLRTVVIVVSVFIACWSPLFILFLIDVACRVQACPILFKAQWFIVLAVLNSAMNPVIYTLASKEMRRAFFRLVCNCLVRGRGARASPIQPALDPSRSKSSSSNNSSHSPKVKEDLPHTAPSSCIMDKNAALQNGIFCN
S1P4 ag: activates the human S1P4 receptor. S1P4-expressing cell line, agonist reporter assay. O95977. hit rate 0.35% among 220,000. activation, % at 4.98 µM. AID 1509; in the data active means activation above about 11%;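 further: 0% = DMSO vehicle and 100% = reference agonist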
Starred values were filed as active, the others as inactive; . = not tested or not shown; ! = not confirmed by another sample. Most compounds without a hit are left out; they make up all but 1.9% or so of the library.

SMILES	Pf gamet viab	EP2 antag	S1P4 antagonist	EP2 modulator	S1P3 antagonist	S1P4 ag
Cn1c(=O)c2c([nH]c(=O)n2Cc2c(F)cccc2Cl)n(C)c1=O	.	5.3	.	5.9	.	.
O=C(c1ccccn1)N1C2CCC1CC(O)(c1ccco1)C2 (stereo not drawn)	.	.	.	1.5	.	.
CCN=c1scc(C)n1/N=C/c1ccc(O)c(O)c1O	23.9	4.2	-6.9	-16.3	.	0.9
COc1ccc(OC)c(C2=Nn3c(nnc3C3CCCCC3)SC2)c1	.	7.9	-2.0	42.0	.	0.2
Cc1ccccc1C1c2[nH]c3ccccc3c2CCN1CCCn1cccn1 (stereo not drawn)	-16.3	8.8	3.5	63.6*	8.4	2.3
Cc1cc(OCc2ccccc2)ccc1/C(O)=C1/C(=O)C(=O)N(Cc2cccnc2)C1c1ccncc1 (stereo not drawn)	-0.5	18.2	13.0	64.5*	5.0	-0.9
COCCCN1C(=O)C(=O)/C(=C(\O)c2cccc(OC)c2)C1c1ccncc1 (stereo not drawn)	.	16.9	.	-4.2	.	.
CCN(CC)CC[n+]1ccc2c(C)c3[nH]c4ccccc4c3c(C)c2c1	.	58.2*	.	-41.5	.	.
CCc1ccccc1NC(=S)N(Cc1ccco1)Cc1cc2ccc(C)c(C)c2[nH]c1=O	.	8.9	.	45.0	.	.
Cc1nc(CC(=O)c2ccc(O)cc2O)cs1	4.2	5.7	-3.7	3.2	.	1.2
FC(F)(F)c1cc(NC(=S)N2c3ccccc3-n3cccc3[C@H]2c2cccnc2)cc(C(F)(F)F)c1	.	44.2*	.	-16.0	.	.
O=C(Nc1ccc2oc(=O)ccc2c1)c1ccc(Cl)c(Cl)c1	.	8.5	.	-41.0	.	.
COC(=O)c1nc(NC(=S)NC(=O)c2ccco2)sc1C	.	15.7	.	-33.1	.	.
O=C(N/N=C/c1cccs1)c1cccnc1	-3.3	8.8	-10.9	-22.7	2.6	1.9
CC(=O)Nc1ccc2c(C)cc(C(F)(F)F)nc2n1	.	4.3	.	-12.4	.	.
O=C1C2=C(Nc3cc([N+](=O)[O-])ccc3N2)O[C@H]1c1ccc([C@H]2OC3=C(Nc4ccc([N+](=O)[O-])cc4N3)C2=O)cc1	.	58.0*	.	-24.4	.	.
COc1cc(C(=O)NCC(c2ccco2)N(C)C)cc(OC)c1OC (stereo not drawn)	11.4	4.7	-4.0	5.4	6.2	0.3
COc1cc(S(=O)(=O)N2CCN(C)CC2)ccc1F	.	7.5	.	-26.9	.	.
NS(=O)(=O)c1ccc(N2CCCC2=O)c([N+](=O)[O-])c1	38.2*	15.5	-9.9	20.1	-18.9	-0.5
COc1ccc(N2CCN(CC(O)c3ccc4c(c3)CC(C)O4)CC2)cc1 (stereo not drawn)	.	5.8	.	-21.4	.	.
O=C(Nc1ccccc1O)c1c(O)c2c([nH]c1=O)CCCC2	.	64.0*!	6.4	-134.8	-3.6	0.1
COc1ccccc1CN(Cc1nc2ccccc2c(=O)[nH]1)S(=O)(=O)c1ccc(C)cc1	.	14.6	-7.6	61.2*	.	0.8
O=C(C[N+]1(c2ccccc2)CCOCC1)c1ccccc1	.	53.4*	.	15.3	.	.
O=C(O)c1ccccc1-c1ccccc1C(=O)Nc1ccc2c(c1)[nH]c(=O)c1ccccc12	.	46.1*!	4.6	7.0	4.2	1.1
Clc1ccc2c(c1)C(N1CCNCC1)Cc1ccccc1S2 (stereo not drawn)	.	.	7.9	-0.2	.	-0.3
SMILES	Pf gamet viab	EP2 antag	S1P4 antagonist	EP2 modulator	S1P3 antagonist	S1P4 ag
Cc1cc(C(=O)O)c(NC(=O)c2ccc(Cl)cc2)s1	.	10.0	.	-21.1	.	.
N/C(=N/O)c1cn([C@H]2O[C@@H](CO)[C@H](O)[C@H]2O)c2ncnc(NO)c12	.	47.0*	.	24.5	.	.
CCOc1ccc(OCC)c(NC(=O)CSc2nc3cc(C)c(C)cc3cc2C#N)c1	.	23.4	.	19.6	.	.
COC(=O)c1[nH]c2ccc(F)cc2c1NS(=O)(=O)c1ccc(F)c(C)c1	-18.8	7.8	-10.6	49.9	13.9	1.0
CC(C)(C)C1=NN(CC(=O)NCC2CC2)C(=O)c2cc3ccccc3n2C1	.	.	.	-54.6	.	.
C/C=C/C(=O)N1c2ccccc2C(C)=CC1(C)C	-27.8	8.6	-7.5	61.3*!	-29.0	-1.4
CCC(CC)C(=O)N1CCCC(c2nc3c(nnn3Cc3ccc(C)cc3)c(=O)[nH]2)C1 (stereo not drawn)	.	14.2	.	-14.3	.	.
CC1CC(C)CN(C(=O)C(Cc2ccccc2)n2cccc2)C1 (stereo not drawn)	9.2	7.8	1.2	61.8*	-0.9	0.6
NC(=O)c1cccc(-c2cc(Nc3ccc(OC(F)(F)F)cc3)ncn2)c1	-15.8	59.5*	.	-23.5	.	.
CCN1/C(=C/C=C/C=C/c2sc3ccccc3[n+]2CC)Sc2ccccc21	.	50.0*	-3.3	-64.0	-2.7	0.5
COC(=O)Sc1nnc(-c2ccc(Br)cc2)o1	.	45.2*	-5.5	33.9	-5.3	0.3
CC(C)Cn1cnc2c(SCc3ccc(Cl)cc3Cl)nc(N)nc21	.	52.5*	.	-2.7	.	.
C[C@H]1CCCC2(CC[N+](C)(CCC[N+](C)(C)C)CC2)C1 (stereo partly drawn)	.	48.1*	.	8.5	.	.
Cc1ccc(S(=O)(=O)ON=C2CCN(S(=O)(=O)c3ccccc3)CC2)cc1	10.0	10.7	-11.6	-20.1	.	-1.2
CCn1cc(C(=O)NCCc2nc(-c3ccc(C)cc3)n[nH]2)c(C)n1	.	6.3	.	-12.7	.	.
Cc1ccc2ccccc2c1CSc1nc(N)nc2c1ncn2CC(C)C	.	56.9*	.	-24.2	.	.
CCc1ccc2[nH]c(=O)c(CN(CC3CCCO3)C(=S)NCc3ccccc3)cc2c1 (stereo not drawn)	.	12.3	.	65.9*	.	.
O=C1Nc2ccccc2C(=O)C1(Cl)Cc1ccccc1 (stereo not drawn)	-12.8	112.2*	0.3	-18.7	.	0.7
O=C(CSc1nnc(-c2ccncc2)n1C1CCCCC1)NC1CCCC1	.	17.8	.	7.7	.	.
COc1ccccc1NC(=O)c1ccc2c(c1)N(Cc1cc(C)ccc1C)C(=O)C(C)(C)O2	.	14.9	.	64.2*	.	.
O=Cc1cccc(OC(=O)c2ccc(Cl)cc2Cl)c1	.	7.4	8.3	63.7*	.	3.8
COc1cc(O)c2c(O)c3c(c4c2c1[C@]1(C4)C(C)=CCCC1(C)C)[C@H](O)[C@@]1(O)CC(=O)C(C(N)=O)=C(O)[C@]1(O)C3=O	.	50.9*	.	27.9	.	.
CCOc1ccc2[nH]c(=O)c(CN(C(=O)Nc3ccc(C)cc3)C3CCCC3)cc2c1	.	7.5	.	-6.6	.	.
CCC1c2ccc(C)n2CCN1Cc1ccc(OCC(=O)N2CCOCC2)cc1 (stereo not drawn)	.	0.7	.	-5.0	.	.
Cc1[nH]c2ccc(-c3nnc(SCC(=O)NC4CCCCC4)o3)cc2c1C	.	17.5	.	-62.7	.	.
SMILES	Pf gamet viab	EP2 antag	S1P4 antagonist	EP2 modulator	S1P3 antagonist	S1P4 ag
O=C(O)CSc1ncnc2c1sc1nc(-c3ccccc3)c3c(c12)CCC3	2.2	6.8	6.3	70.4*	1.1	0.7
COC(=O)c1cc2c(=O)n3cc(C)ccc3nc2n(CCc2ccccc2)c1=N	.	9.5	.	-5.0	.	.
COc1ccc(OC)c(C2NC(=S)NC(C)=C2C(=O)OCc2ccccc2)c1 (stereo not drawn)	.	6.7	.	13.8	.	.
Cc1ccc2c(c1)/C(=N/OS(=O)(=O)c1ccccc1)CCS2	5.1	8.3	-13.6	.	.	0.3
Cc1ccc(NC(=S)Nc2cccc(-c3n[nH]c(=S)o3)c2)cc1	-26.1	41.7*	3.0	-24.2	2.0	1.1
CCOC(=O)C1(C)C=C(Nc2ccccc2)C(=O)N1c1ccccc1 (stereo not drawn)	8.7	6.6	-28.3	61.5*	-0.1	1.9
Cc1ccc(S(=O)(=O)N2CCN(Cc3ccccc3)CC2)c(C)c1N(C)S(=O)(=O)c1ccccc1	41.8*	9.2	-6.6	-18.1	-0.4	-0.3
O=C1C=C(c2ccccc2)C(=O)N1Nc1ccccc1	-40.3	83.7*	27.9	-41.9	.	-2.9
Cn1c(COc2ccccc2)nnc1SCC(=O)N(C1CCCCC1)C1CCCCC1	.	2.7	.	74.1*	.	.
